Screens (PubChem)
Pol iota inh – DNA polymerase iota (human) inhibition; AID 588590; Potency, µM (titrated, usually from 115 µM), without a hit: at the highest dose activity, negative = inhibition, hits mostly inhibitors; Pol iota fluorescent replication assay, 10 min; Q9UNA4; actives 1% (n = 390,000); note: potency is the fitted concentration of half-maximal effect
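Fluorescent replication assay read twice, at 0 min and 10 min after adding 50 nM (final) substrate. Enzyme (10 nM) and compounds were first incubated 15 min at room temperature; enzyme-free buffer wells were negative controls.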
POLH inh – DNA polymerase eta (human) inhibition | recombinant Pol eta, fluorescent DNA replication assay | Potency, µM (titrated, usually from 114 µM), for the others: top-dose activity change, negative = inhibition, hits mostly inhibitors | actives 1.2% (n = 390,000) | AID 588591; note: potency is the fitted concentration of half-maximal effect; % is set by controls: 0 for no effect and ±100 for the full control effect
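Pol eta (10 nM) was preincubated with compounds for 15 min at room temperature, after which fluorescent replication substrate (50 nM final) was added to start the reaction. Fluorescence was read kinetically at 0 and 10 min.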
POLB inh – inhibitors of human DNA polymerase beta; P06746; Pol beta primer extension/strand displacement, fluorescence kinetic; Potency, µM (series often up to 114 µM), for the others: top-dose activity change, negative = inhibition, usual class: inhibitors; actives 1.3% (n = 340,000); AID 485314; note: potency is the fitted concentration of half-maximal effect; % is set by controls: 0 for no effect and ±100 for the full control effect
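Human Pol beta at 10 nM; strand-displacement substrate 50 nM final. Compound exposure 15 min at room temperature before start, reaction 10 min at room temperature.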
PI5P4K alpha inh – blocks human PI5P4K alpha kinase activity | P48426 | PI5P4Kalpha enzyme, ADP-Glo luminescence, 60 min; hits give low values | max response, % | actives 1.2% (n = 330,000); active = max response of -50% or lower; inconclusive = between -30% and -50%; inactive = -30% or higher; note: value at the top dose of about 77 µM; % is set by controls: 0 for no effect and ±100 for the full control effect
Target sequence (P48426 whole entry, looked up): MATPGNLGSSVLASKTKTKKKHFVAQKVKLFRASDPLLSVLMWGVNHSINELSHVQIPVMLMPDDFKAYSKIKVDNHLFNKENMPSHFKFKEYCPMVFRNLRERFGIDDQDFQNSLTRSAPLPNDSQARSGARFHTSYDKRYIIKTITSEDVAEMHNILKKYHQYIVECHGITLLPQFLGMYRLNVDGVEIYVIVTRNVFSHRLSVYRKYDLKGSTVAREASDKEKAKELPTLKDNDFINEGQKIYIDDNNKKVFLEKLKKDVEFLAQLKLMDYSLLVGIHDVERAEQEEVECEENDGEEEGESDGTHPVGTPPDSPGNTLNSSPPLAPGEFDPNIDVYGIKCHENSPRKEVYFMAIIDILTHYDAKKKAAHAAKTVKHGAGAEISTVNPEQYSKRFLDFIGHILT
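ADP-Glo luminescence end-point read after a 60 min room-temperature kinase reaction of PI5P4Kalpha plus substrate, initiated with ATP at 5 microM final. Buffer: 0.038 M HEPES pH 7.4, EGTA, 0.1% CHAPS, 5% DMSO.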
Pol kappa inh – inhibitors of human DNA polymerase kappa. Q9UBT6. purified Pol kappa, fluorescent DNA synthesis assay, 10 min. Potency, µM (series often up to 107 µM), without a hit: at the top dose activity, negative = inhibition, most hits filed as inhibitors. actives 0.53% (n = 400,000). AID 588579; note: potency is the fitted concentration of half-maximal effect; % is set by controls: 0 for no effect and ±100 for the full control effect
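Pol kappa 10 nM + cpd, 15 min RT; start w/ substrate 50 nM final; fluorescence kinetic read, 0 and 10 min. Neg ctrl: buffer, no enzyme.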
WRN helicase inh – inhibitors of human WRN helicase. Q14191. WRN helicase unwinding, fluorescent forked duplex, kinetic. Potency, µM (top dose mostly 114 µM), for inactives: top-dose activity change, negative = inhibition, usual class: inhibitors. actives 0.46% (n = 360,000); note: potency is the fitted concentration of half-maximal effect; % is set by controls: 0 for no effect and ±100 for the full control effect; nearly all actives have a fitted effect of over 55% in size
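Primary qHTS, 1536-well format. 20 nM WRN + compound, 15 min RT; start with 100 nM forked fluorophore/quencher duplex, 2 mM ATP (final); kinetic read ex 525/em 598 nm.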
An asterisk follows results filed as active; [ ] = another dose, or the depositor's remark. Rows were chosen to be rich in hits. Some 2.8% of all compounds tested hit in one or more screens of this group. Unless noted, calls come from the whole dose curve; as a rule, active = well fitted curve in the direction sought with a large enough effect; inconclusive = small, poorly fitted or top-dose-only effect, or another doubt; inactive = no such curve, though single readings can be large; an effect the other way counts as inactive or inconclusive.

Screening CCc1ccccc1NC(=O)CN(C)S(=O)(=O)c1cccc2nsnc12 returned Pol iota inh -10%, POLH inh -2%, POLB inh 4% and Pol kappa inh 0%.
Screening COc1ccc(C)cc1Nc1n[n+](-c2ccccc2)c(-c2c(OC)ccc3ccccc23)s1 returned Pol iota inh 30%, POLH inh -25%, PI5P4K alpha inh -54*, Pol kappa inh 2% and WRN helicase inh 11%.
For O=C(c1ccc(OCc2cn3ccccc3n2)cc1)N1CCN(S(=O)(=O)c2ccccc2F)CC1 the results were Pol iota inh 79µM*, POLH inh inconclusive, PI5P4K alpha inh -1, Pol kappa inh -13% and WRN helicase inh -12%.
`CC(=O)c1ccc(N2CCN(C(=O)c3ccccc3SCC(=O)NCc3ccco3)CC2)c(F)c1` gave Pol iota inh 19%, POLH inh -13%, PI5P4K alpha inh -6, Pol kappa inh -5% and WRN helicase inh 8%.
For CCCCCNC(=O)C(C1CC1)n1c(=O)c(-c2ccco2)nc2ccccc21 (stereo unspecified) the results were PI5P4K alpha inh -24 and WRN helicase inh 2%.
COc1cc(N)c(N)cc1OC was read as Pol iota inh 22µM* and Pol kappa inh -21%.
For CN(C(=O)CSc1nc(-c2ccc(C(C)(C)C)cc2)c(C#N)c(=O)[nH]1)C1CCCCC1 the results were Pol iota inh inconclusive, POLH inh 35µM*, POLB inh inconclusive, PI5P4K alpha inh inconclusive, Pol kappa inh -19% and WRN helicase inh -9%[11.6 µM].
`COC(=O)c1c(NC(=O)COc2ccc(OC)cc2)sc2c1CCC(C)C2` (stereo unspecified) gave Pol iota inh -17%, POLH inh -20%, POLB inh -21% and Pol kappa inh -13%.
`O=C1OC(c2ccccc2)=N/C1=C\C=C\c1ccco1` gave Pol iota inh inconclusive, POLH inh 3%, POLB inh 4%, PI5P4K alpha inh 12, Pol kappa inh -18% and WRN helicase inh -9%.
`CC(=O)c1cccc(NC(=O)c2oc(=O)c3ccccc3c2-c2ccccc2)c1` gave Pol iota inh 6%, POLH inh -10%, POLB inh 10% and Pol kappa inh -4%[60.1 µM].
CCc1ccc(C2C(C#N)=C(N)SC(N)=C2C#N)cc1 was read as Pol iota inh inconclusive, POLH inh -12%, POLB inh -2%, Pol kappa inh -11% and WRN helicase inh -27%.
Cc1cccc(NC(=O)N2CC(=O)Nc3sc4c(c3C2c2ccccc2)CCCC4)c1C (stereo unspecified) was read as Pol iota inh 82%, POLH inh -11%, POLB inh inconclusive and Pol kappa inh -20%.
Screening O=C(NN(CC(O)COc1ccccc1)CC(O)COc1ccccc1)c1ccccc1 (stereo unspecified) returned Pol iota inh 55%, POLH inh -11%, POLB inh -1%, PI5P4K alpha inh 3, Pol kappa inh 5% and WRN helicase inh -6%.
Screening COc1ccccc1CNC(=O)C1CCN(S(=O)(=O)c2c(C)noc2/C=C/c2cccs2)CC1 returned Pol iota inh 89µM*, POLH inh 0%, POLB inh 1% and Pol kappa inh inconclusive.
`CCC(CO)NC(=O)C(=O)Nc1c2c(nn1-c1ccc(F)cc1)CSC2` (stereo unspecified) gave Pol iota inh 89µM*, POLH inh -8%, POLB inh 24% and Pol kappa inh -10%[60.1 µM].
COC(=O)c1ccccc1-c1ccc(C(c2c(C)[nH][nH]c2=O)c2c(C)[nH][nH]c2=O)o1 was read as Pol iota inh 7.9µM*, POLH inh inconclusive, POLB inh 9%, PI5P4K alpha inh 1, Pol kappa inh -7% and WRN helicase inh -17%.
For COc1cc2cc(Oc3ccc4ccc(=O)oc4c3)c(=O)oc2cc1O[C@@H]1O[C@H](CO)[C@@H](O)[C@H](O)[C@H]1O the results were Pol iota inh 50µM*, POLH inh 8.9µM*, PI5P4K alpha inh inconclusive, Pol kappa inh 45µM* and WRN helicase inh inconclusive.
Screening CCC(=O)Nc1cc(-c2nc3cc(C)cc(C)c3o2)ccc1C returned Pol iota inh -1%, POLH inh -5%, POLB inh 7% and Pol kappa inh 5%.
COc1ccc(CNc2ncnc3c2[nH]c2cc(OC)c(OC)cc23)cc1 was read as Pol iota inh inconclusive, POLH inh inconclusive, POLB inh 6.3µM*, PI5P4K alpha inh -1, Pol kappa inh -38% and WRN helicase inh -25%[57.1 µM].
Screening Cc1ccccc1N1CCN(C2CCCN(C(=O)CCn3cnnn3)C2)CC1 (stereo unspecified) returned Pol iota inh -13%, POLH inh -8%, POLB inh 35µM*, PI5P4K alpha inh -5, Pol kappa inh -17% and WRN helicase inh -11%.
For Nc1cc(C(=O)O)c(Oc2ccc(Cl)cc2Cl)cc1C(=O)O the results were Pol iota inh -4%, POLH inh inconclusive, POLB inh 22µM*, PI5P4K alpha inh 5, Pol kappa inh -16% and WRN helicase inh -7%[57.1 µM].
Screening O=C(CCl)N1c2ccccc2Sc2ccc3ccccc3c21 returned POLH inh 14µM*, PI5P4K alpha inh 0 and WRN helicase inh -16%.
Screening CCCN(CC(=O)Nc1ccccc1C)C(=O)c1ccc(OCc2c(C)noc2C)cc1 returned Pol iota inh 23%, POLH inh -8%, PI5P4K alpha inh -6, Pol kappa inh -14% and WRN helicase inh -9%.
For C#CCOCCOCCOCCNc1nc(N2CCN(C(=O)CCCCCCCCCCNC(=O)[C@H](CCCCN)n3cc(CCO)nn3)CC2)nc(N2CCN(C(=O)CCCCCCCCCCNC(=O)[C@@H]([C@H](C)O)n3cc(C)nn3)CC2)n1 the results were Pol iota inh inconclusive, POLH inh inconclusive, PI5P4K alpha inh -84*, Pol kappa inh 21% and WRN helicase inh 18%.
`O=C(COc1ccc(Cl)cc1)NCCc1csc(-c2ccc(F)cc2)n1` gave Pol iota inh -11%, POLH inh 0%, POLB inh -5% and Pol kappa inh -9%[60.1 µM].
Cc1ccc(N/N=C/c2c(C)c(C#N)c(=O)n(C)c2O)cc1C was read as Pol iota inh inconclusive, POLH inh -1%, POLB inh -2%, PI5P4K alpha inh -54*, Pol kappa inh -24% and WRN helicase inh inconclusive.
